# Results published in PubChem BioAssay AID488969 (Vanderbilt High Throughput Screening Facility, 2010).
# Over roughly 110,000 compounds, “z-score” has its median near -0.1; the highest 2% begin near 2. The full list was thinned out, with the highest values kept by preference. Active and inactive are the calls of the source.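 How the source made its calls: active means z-score in the third read window above 3 or below -3; inactive means the rest.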
# Biological target: Metabotropic glutamate receptor 8 (Rattus norvegicus) (UniProt P70579)
# Experiment: mGluR8 Gi/Go-coupled signaling modulation – cell-based, rat, thallium flux, HTS, primary screen (AID 488969)
# Settings: HEK293 rat mGluR8, GIRK (G protein-gated inwardly rectifying potassium channel) thallium flux, FluoZin2; at 10 µM; stronger effect = higher value; submaximal glutamate (EC20) added with thallium
# Sequence of Metabotropic glutamate receptor 8 (Rattus norvegicus) (P70579 whole entry, looked up): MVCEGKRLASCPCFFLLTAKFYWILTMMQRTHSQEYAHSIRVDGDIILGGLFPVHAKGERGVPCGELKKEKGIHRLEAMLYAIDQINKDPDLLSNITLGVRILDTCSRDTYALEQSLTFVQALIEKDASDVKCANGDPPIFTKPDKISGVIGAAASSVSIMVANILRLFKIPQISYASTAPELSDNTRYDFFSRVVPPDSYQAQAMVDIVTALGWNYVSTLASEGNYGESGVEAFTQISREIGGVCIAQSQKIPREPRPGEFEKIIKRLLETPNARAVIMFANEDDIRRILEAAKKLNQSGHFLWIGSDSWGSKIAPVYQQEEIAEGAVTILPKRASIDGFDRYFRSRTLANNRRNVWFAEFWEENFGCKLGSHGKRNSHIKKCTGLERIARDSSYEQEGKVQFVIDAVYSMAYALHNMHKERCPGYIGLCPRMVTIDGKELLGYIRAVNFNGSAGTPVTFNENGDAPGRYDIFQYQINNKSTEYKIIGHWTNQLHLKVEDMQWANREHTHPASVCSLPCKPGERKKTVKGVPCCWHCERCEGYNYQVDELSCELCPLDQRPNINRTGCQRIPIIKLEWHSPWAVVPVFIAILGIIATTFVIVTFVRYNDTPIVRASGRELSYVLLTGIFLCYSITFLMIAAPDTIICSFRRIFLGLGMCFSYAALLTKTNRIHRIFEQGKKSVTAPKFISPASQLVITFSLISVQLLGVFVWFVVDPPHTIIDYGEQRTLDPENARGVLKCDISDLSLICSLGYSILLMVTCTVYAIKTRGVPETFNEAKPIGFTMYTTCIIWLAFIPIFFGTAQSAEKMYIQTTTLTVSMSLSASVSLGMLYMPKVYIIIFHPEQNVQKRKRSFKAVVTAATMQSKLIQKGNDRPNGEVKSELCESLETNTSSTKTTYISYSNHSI
row,Structure (SMILES),z-score
1,COc1ccc(C(=O)NC(=S)NNC(=O)Cc2cccs2)cc1,0.741
2,CCOc1ccc(N2C(=O)/C(=C/c3cc(OC)c(OC)c(OC)c3)N(CC(=O)OC)C2=S)cc1,14.1 (active)
3,COc1ccc(OCC(O)CN(C2CCCCC2)C2CCCCC2)cc1 (stereo not given),0.744
4,O=C(CCCn1c(=S)[nH]c2cc3c(cc2c1=O)OCO3)N1CCN(c2ccc(F)cc2)CC1,-0.237
5,CCc1ccc(OCC(=O)N/N=C/c2cc([N+](=O)[O-])ccc2N2CCOCC2)cc1,0.198
6,O=C(NCc1cccs1)c1cccnc1Cl,-0.317
7,O=C(CNc1ccccc1)N/N=C/c1ccc2c(c1)OCO2,-0.247
8,CC(=O)c1cnc(Nc2ccccc2)s1,0.548
9,CCOc1ccc(C(=O)CN2CCN(S(=O)(=O)c3ccc(OC)cc3)CC2)cc1,-0.414
10,CSC(=NC(C)c1ccccc1)NS(=O)(=O)c1cccs1 (stereo not given),0.148
11,OC1CCCN(c2c3c(nc4cc(-c5cccc(Cl)c5)nn24)CCC3)C1 (stereo not given),-0.591
12,O=C(CCC(=O)OCC(=O)c1cccc([N+](=O)[O-])c1)Nc1ccccc1Cl,0.0825
13,COc1ccc(-c2csc(-c3cc4ccccc4oc3=N)n2)cc1,-0.00953
14,Nc1nc2n(n1)C(c1ccco1)CC(c1ccc(Cl)c(Cl)c1)N2 (stereo not given),2.38
15,Cc1cccc(NC(=S)N/N=C/c2c[nH]c3ccccc23)c1,-0.0914
16,COc1ccccc1OCC(=O)NNC(=S)NC(=O)c1ccco1,0.0517
17,O=C(Oc1c(Cl)cc(Cl)c2cccnc12)c1cccs1,2.7
18,O=C(NC1CCCC1)C(Cc1ccccc1)n1cccc1 (stereo not given),0.182
19,Cc1ccc(-c2nn(CC(=O)Nc3cccnc3)c(=O)c3ccccc23)cc1,-0.291
20,CCOC(=O)C1=C(C)NC(=O)NC1c1cccc(O)c1 (stereo not given),-0.126
21,COc1ccc(C(=O)/C=C/c2cn(CC(O)CN3CCOCC3)c3ccccc23)cc1 (stereo not given),-0.177
22,O=C1/C(=C/c2ccc(N3CCCC3)cc2)NC(=S)N1C1CC1,2.85
23,CCOC(=O)C1CCCN(C(=O)c2ccco2)C1 (stereo not given),0.661
24,CCOc1ccc(C(C)=O)cc1N1C(=O)C2C(C1=O)C1C=CC2C12CC2 (stereo not given),4.92 (active)
25,Cc1ccc(C(=O)N2CCN(c3ccc(C(F)(F)F)cn3)CC2)c(C)c1,-0.0998
26,Cc1ccc(NC(=O)CSCC#N)cc1Cl,-0.0832
27,CCNC(=S)NNC(=O)c1cccc(Br)c1,0.0953
28,CC(=O)c1c(C)[nH]c(C(=O)COc2cc(C)cc(C)c2)c1C,4 (active)

row,Structure (SMILES),z-score
1,COc1cc(C(=O)NCc2nnc(SCC(=O)NCc3ccccc3)o2)cc(OC)c1OC,1.55
2,CC1=NN(c2ccccc2)C(=O)C1N=Nc1ccc(N)cc1 (stereo not given),-0.073
3,Cc1ccccc1OCCCC(=O)Nc1ccc2c(c1)OCO2,0.157
4,Cc1ccccc1-n1c(C)nnc1SCc1cc(=O)oc2ccc3ccccc3c12,0.0722
5,O=C(NC(=S)N(Cc1ccccc1)Cc1ccccc1)C1CCCCC1,0.526
6,CC(=O)Nc1c(C(=O)N2CCOCC2)cnn1-c1ccc(C)c(C)c1,-0.0497
7,CCn1c(=NC(=O)CSC(C)=O)sc2ccccc21,3.49 (active)
8,Cc1cc(-c2n[nH]c(=S)n2/N=C/c2sccc2C)n[nH]1,-0.362
9,COc1cccc2cc(C(=O)N3CCN(c4ncccn4)CC3)c(=O)oc12,-0.344
10,CC1CCCCN1CCn1c(=S)[nH]c2ncccc2c1=O (stereo not given),1.22
11,COc1cccc(C(=O)NC(=S)Nc2ccc(N3CCCC3)cc2)c1,-0.087
12,COC(=O)C(CC(=O)c1ccc(Cl)cc1)c1ccc(C)cc1 (stereo not given),-0.155
13,Cc1[nH]c(=O)[nH]c(=O)c1/C=C/C(=O)OCC(C)C,0.104
14,CCCC(=O)Nc1ccc(NC(=O)C2CC2)cn1,13.2 (active)
15,C=CCN(Cc1cccc(OC)c1OC)S(=O)(=O)N(C)C,-0.164
16,O=C(NCc1cccs1)c1cc(-c2cccc(Cl)c2)on1,-1.01
17,COc1ccc(C(=O)Cn2nnc(-c3ccccc3F)n2)cc1,-0.251
18,Cc1ccc(C)c(NC(=O)CS(=O)(=O)c2cn(C)c3ccccc23)c1,0.61
19,CCC1CCCCN1CCn1c(=S)[nH]c2cc(OC)c(OC)cc2c1=O (stereo not given),2.07
20,O=C(N/N=C/C=C/c1ccccc1)c1cccc(Br)c1,0.831
21,O=C(O)CCCN1C(=O)/C(=C/c2ccc(-c3nc4ccccc4s3)o2)SC1=S,0.773
22,Cc1cc(C(=O)N/N=C2\CCCC(C)C2)n[nH]1 (stereo not given),-0.208
23,CC12CC3(C)CC(C)(C1)CC(C(=O)NC(=S)NC(C)(C)C)(C2)C3,0.0601
24,CN1CCN(S(=O)(=O)c2ccc(Br)s2)CC1,-0.0381
25,COc1cccc(C2C(C(C)=O)=C(O)C(=O)N2CCc2c[nH]c3ccccc23)c1 (stereo not given),-0.32
26,CN1C2C=C3C(C#N)=C(N)C(C#N)(C#N)[C@@H](c4cccs4)C3C1CC2 (stereo not given in full),2.54
27,CCCOc1ccc(C(=O)NNC(=S)NC(=O)c2cc(-c3ccc(Cl)cc3)nc3ccccc23)cc1,-0.0891
